Source: PubChem
In the library only some 4% were active in any assay of this set; here they are far more common.
Gli-Sufu block = Gli-Sufu pathway antagonism. inhibition, % at 5 µM. AID 588413. Sufu-KO-LIGHT fibroblasts, Gli luciferase reporter luminescence. hit rate 0.74% among 340,000;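 active = inhibition above about 55%, limit read from the data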;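 note: 0% = DMSO-treated cells and 100% = wells with medium but no cells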
PAX8 inh HTS = PAX8 transcriptional activity inhibition; RMG-I TPO-luciferase reporter, SteadyGlo, 24 h; hit rate 1.2% among 360,000; inhibition, % at 12.6 µM;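 active = mean replicate inhibition at least 60% with every replicate also reaching 60%; inconclusive = only one of the two criteria is met; inactive = mean below 60% and not all replicates reaching 60%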;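 note: luciferase light reporting Pax8 driven TPO promoter activity; plate controls were median of neutral control wells for no effect and mitoxantrone controls for full effect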
Mdm2 MdmX PPI = human Mdm2/MdmX binding inhibition | AID 485346 | inhibition, % at 8 µM | hit rate 3% among 330,000 | SaOS-2 split-luciferase Mdm2/MdmX complementation, luminescence | O15151+Q00987;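 active = inhibition of at least 50% at 8 µM in the primary screen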
Beta cell apopt = beta cell apoptosis inhibition | INS-1E cytokine-induced death, ATP luminescence, 48 h; percent of positive-control rescue, neutral wells zero | protection from apoptosis, % (test concentration not listed) | hit rate 0.8% among 300,000 | AID 435005;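 active = Every replicate reaches about 75%, or at least half do and their mean reaches it too, limit read from the data; inconclusive = At least half of replicates reach the limit but their mean does not; inactive = Under half of replicates reach the limit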;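 note: 0% = cytokine-treated negative control wells and 100% = positive control rescue; higher means more ATP so stronger rescue from cytokine killing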
CSC inhib = cancer stem cell inhibition; cancer stem cell-like cells viability, luminescence; inhibition, % at 7.5 µM; hit rate 1.1% among 300,000; AID 2717; in the data active = inhibition above about 75%; inconclusive = no clear call, values can overlap the other calls; tested in HMLE shEcad cells
Shn3 inh set2 = reduces Shn3 3'UTR luciferase signal in osteoblasts; AID 588674; Clone20 osteoblast Shn3 3'UTR firefly luciferase, 24 h; hit rate 0.52% among 360,000; inhibition, % at 12.5 µM;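 active = mean inhibition of at least 75% with every replicate also reaching 75%; inconclusive = mean inhibition at least 75% but some replicate below; inactive = mean inhibition below 75%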;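 note: 0% = median of neutral control wells and 100% = pilot-screen positive control compound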
* hit, by the source's call; u = inconclusive; x = not tested or not shown; ! = a repeat was not active.

SMILES	Gli-Sufu block	PAX8 inh HTS	Mdm2 MdmX PPI	Beta cell apopt	CSC inhib	Shn3 inh set2
O=C(c1ccoc1)N1CCN(c2cc(-c3cccc(F)c3)nc3cc(-c4cccc(Cl)c4)nn23)CC1	x	24	x	x	x	91*
Cc1ccc(S(=O)(=O)N[C@H]2C=C[C@@H](CC(=O)N3CCN(c4ccccc4)CC3)O[C@@H]2CO)cc1	x	6	x	x	x	x
O=C(NN=Cc1cccc(O)c1O)c1ccccc1	x	5	x	x	x	75
O=C(/C=C/c1ccc([N+](=O)[O-])cc1)/C=C/c1ccco1	x	13	14	2	76*	39
CCN(CC)c1ccc(/C=C(\C#N)c2ccccn2)cc1	-63	x	-51	28	78*	35
COc1ccccc1-c1cc(C(F)(F)F)c(C#N)c(=O)[nH]1	17	3	-6	x	-9	-18
O=[N+]([O-])c1cc(-c2nc(-c3ccncc3)no2)cc([N+](=O)[O-])c1	-29	x	-6	-4	x	-17
CCC(=O)Nc1ccc2c(c1)C(=O)N(C)C[C@@H](OC)[C@@H](C)CN(CCc1ccccc1)[C@@H](C)CO2	x	4	x	x	x	x
O=C(C[C@H]1CC[C@H]2[C@@H](COC[C@H](O)CN2C(=O)c2ccncc2)O1)NC1Cc2ccccc2C1	x	-7	x	x	x	x
CC(C)OC(=O)C(=O)NNc1ccccc1	-3	-2	2	-3	99*	17
CCc1ccccc1NC(=O)CN1CCN(CC(=O)Nc2ccc(-c3ccccc3)cc2)CC1	27	14	-1	1	12	8
CCOC(=O)c1sc(NC(=O)Nc2ccccc2)cc1C	-127	-208	-163	16	33	18
COc1ccc(/C=C/c2c(-c3ccc(OC)cc3)oc3ccccc23)cc1	10	10	2	0	26	13
CN(Cc1ccccc1)C(=O)c1nc[nH]c1C(=O)N(C)Cc1ccccc1	-1	8	11	-4	-6	12
COc1ccc2c3c(n(C)c2c1)[C@H](CO)N(C(=O)C1CCCC1)CC31CCN(C)CC1	x	-8	x	x	x	x
COc1cccc(S(=O)(=O)NCc2ccc(C(=O)Nc3ccc(Cl)cc3)cc2)c1	-6	7	30	3	u	35
CC(=O)Cn1ncc(Br)c(Br)c1=O	-8	84*	x	x	x	97*
CCCN(C)C[C@H]1OCCCC[C@H](C)Oc2ccc(NS(=O)(=O)c3ccccc3)cc2C(=O)N([C@H](C)CO)C[C@H]1C	x	15	x	x	x	x
CCCCCCSc1cccc(-c2nc3ccc(C)cn3c2NCc2ccccc2)c1	-11	-88	-2	3	80*	-6
O=C(C1CC1)N1CC2(C1)[C@H](c1ccccc1)[C@@H](CO)N2S(=O)(=O)c1ccccc1	x	-10	x	x	x	x
O=C(/C=C/c1ccc2c(c1)OCO2)NCCSCc1c(Cl)cccc1Cl	12	x	39	-1	98*	6
C=CCSc1nnc(NC(=O)C2CC(=O)N(c3ccc4c(c3)OCCO4)C2)s1 (stereo not drawn)	-1	81*	37	-4	-24	-5
C[C@H](CO)N1C[C@H](C)[C@H](CN(C)Cc2ccc(C(=O)O)cc2)Oc2ncc(C#CCN(C)C)cc2C1=O	x	4	x	x	x	x
C[C@H](CO)N1C[C@H](C)[C@H](CN(C)C(=O)c2ccccc2)OCCCC[C@H](C)Oc2ccc(NC(=O)Nc3ccc(C(F)(F)F)cc3)cc2C1=O	x	104*	x	x	x	x
O=C(NCC[C@H]1CC[C@H](NS(=O)(=O)c2cccc(Cl)c2)[C@H](CO)O1)c1cnccn1	x	7	x	x	x	x
SMILES	Gli-Sufu block	PAX8 inh HTS	Mdm2 MdmX PPI	Beta cell apopt	CSC inhib	Shn3 inh set2
CCOc1cc(/C=N/NC(=O)c2nnn(-c3nonc3N)c2C)ccc1OCc1ccc(C)cc1	x	-5	x	x	x	0
CO[C@H]1CN(C)C(=O)c2cc(NC(=O)Nc3cccc(Cl)c3)ccc2OC[C@@H](C)NC[C@@H]1C	x	5	x	x	x	x
Cc1ccc(S(=O)(=O)N(C)C[C@H]2OCCCC[C@H](C)Oc3ccc(NC(=O)c4ccccc4)cc3C(=O)N([C@H](C)CO)C[C@H]2C)cc1	x	-8	x	x	x	x
COc1ccc(CN(CCN(C)C)c2ccccn2)cc1	11	83*!	5	-3	-1	1
CCOC(=O)c1cc(-c2cccs2)nc2c1c(C)nn2-c1ccccn1	12	3	36	65	104*	12
C[C@@H]1CN([C@@H](C)CO)C(=O)c2cccc(NC(=O)NC3CCCCC3)c2O[C@@H]1CN(C)Cc1ccc2c(c1)OCO2	x	-4	x	x	x	x
CCN(CC)CCSc1nnc2c3ccccc3n(Cc3ccccc3)c2n1	31	24	26	-1	79*	24
CCCCn1c(-c2nonc2NC(=O)c2ccccc2Cl)nc2ccccc21	1	21	x	x	x	89*
Cc1cc(C)c(C)c(OCC(=O)NCC2CCCO2)c1 (stereo not drawn)	0	x	-12	0	0	-39
C[C@@H]1CN([C@@H](C)CO)C(=O)c2cc(NC(=O)Nc3ccc4c(c3)OCO4)ccc2O[C@H]1CN(C)C(=O)Nc1ccccc1	x	17	x	x	x	x
C[C@@H]1CCCCO[C@H](CN(C)Cc2ccccc2)[C@@H](C)CN([C@@H](C)CO)C(=O)c2cc(NC(=O)Nc3ccc(C(F)(F)F)cc3)ccc2O1	x	119*	x	x	x	x
C[C@H]1CN([C@@H](C)CO)C(=O)Cc2cc(NC(=O)Nc3ccc(F)cc3)ccc2O[C@H]1CN(C)C(=O)Nc1ccc2c(c1)OCO2	x	0	x	x	x	x
C[C@@H]1CN([C@@H](C)CO)C(=O)c2ccccc2-c2ccccc2CO[C@H]1CN(C)S(=O)(=O)c1ccc(C(F)(F)F)cc1	x	53	x	x	x	x
CC(C)(C)OC(=O)NCCCCCNC(=O)c1ncn(Cc2ccccc2)c1C(=O)NCCCCCNC(=O)OC(C)(C)C	23	75*	26	2	42	32
Cc1noc(C)c1NC(=O)Nc1ccc2c(c1)CC(=O)N([C@@H](C)CO)C[C@H](C)[C@H](CN(C)Cc1ccc(C(F)(F)F)cc1)O2	x	72*	x	x	x	x
CC(C)C[C@H]1CN=C(N(C)C)N1CC1CCCCCC1	22	-18	27	0	3	87*
Cc1cc(C)nc(Sc2ccc([N+](=O)[O-])cc2[N+](=O)[O-])n1	4	94*	39	-17	36	1
Cc1noc(C)c1S(=O)(=O)Nc1ccc2c(c1)C(=O)N([C@H](C)CO)C[C@@H](C)[C@@H](CN(C)Cc1ccc(C(F)(F)F)cc1)OCCCC[C@H](C)O2	x	86*	x	x	x	x
C[C@@H]1CN([C@H](C)CO)C(=O)c2cc(NS(C)(=O)=O)ccc2O[C@@H](C)CCCCO[C@H]1CN(C)S(=O)(=O)c1ccccc1	x	-9	x	x	x	x
CO[C@H]1CN(C)C(=O)c2cc(NC(=O)Nc3ccc(Cl)cc3)ccc2OC[C@@H](C)N(C(=O)Nc2c(C)noc2C)C[C@@H]1C	x	1	x	x	x	x
C[C@@H]1CCCCO[C@H](CN(C)Cc2ccc(C(F)(F)F)cc2)[C@H](C)CN([C@H](C)CO)C(=O)c2cc(NC(=O)Nc3ccc(C(F)(F)F)cc3)ccc2O1	x	-9	x	x	x	x
